Assay results reported in PubChem BioAssay (NCATS).
Several values for one entry are separate records, joined by “and”; a condition that tells them apart may be missing. Equal entries are not always repeated. Inconclusive results are not listed. Activity calls are given as the source filed them. Unless noted, calls follow the shape of the dose curve; as a rule, active = well fitted curve in the direction sought with a large enough effect; inconclusive = small, poorly fitted or top-dose-only effect, or another doubt; inactive = no such curve, though single readings can be large; an effect the other way counts as inactive or inconclusive.

Tests used:
UISO = experiment: qHTS assay to identify novel small-molecules to repurpose for Merkel cell carcinoma treatment (AID 1296009); settings: MCC and control cell lines, CellTiter-Glo viability, 72 h; series mostly up to 46 µM; also: % is scaled to controls: 0 for no effect and ±100 for the full control effect; nearly all actives have a fitted effect of over 60% in size
Method in brief: (§1)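 After compound transfer in DMSO, plates were kept 72 hr at 37 degree celsius. Luminescent ATP signal from CellTiter-Glo served as viability measure, normalized against DMSO and no-cell controls.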

WaGa = experiment: as above; settings: MCC and control cell lines, CellTiter-Glo viability, 72 h; series mostly up to 46 µM
Method in brief: as §1

C33A = experiment: Primary qHTS to identify gynecologic anti-cancer compounds using libraries of approved drugs and bioactive compounds (AID 1345084); settings: Gynecologic cancer cell panel viability, ATPlite luminescence, 48 h; series mostly up to 57.5 µM; also: % is scaled to controls: 0 for no effect and ±100 for the full control effect; nearly all actives have a fitted effect of over 55% in size
Method in brief: (§2)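 Cells, 1,000 per well, were allowed to settle for 16 h at 37 C before compound addition. Five concentrations were tested for 48 h, and viability was read by ATPlite luminescence after 15 min at room temperature.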

CASKI = experiment: as above; settings: Gynecologic cancer cell panel viability, ATPlite luminescence, 48 h; series mostly up to 57.5 µM
Method in brief: as §2

Es-2 = experiment: as above; settings: Gynecologic cancer cell panel viability, ATPlite luminescence, 48 h; series mostly up to 57.5 µM
Method in brief: as §2

HeLa = experiment: as above; settings: Gynecologic cancer cell panel viability, ATPlite luminescence, 48 h; series mostly up to 57.5 µM
Method in brief: as §2

Hek293T = experiment: as above; settings: Gynecologic cancer cell panel viability, ATPlite luminescence, 48 h, control line for the selectivity index; series mostly up to 57.5 µM
Method in brief: as §2

JEG-3 = experiment: as above; settings: Gynecologic cancer cell panel viability, ATPlite luminescence, 48 h; series mostly up to 57.5 µM
Method in brief: as §2

OV90 = experiment: as above; settings: Gynecologic cancer cell panel viability, ATPlite luminescence, 48 h; series mostly up to 57.5 µM
Method in brief: as §2

PA-1 = experiment: as above; settings: Gynecologic cancer cell panel viability, ATPlite luminescence, 48 h; series mostly up to 57.5 µM
Method in brief: as §2

SKOV3 = experiment: as above; settings: Gynecologic cancer cell panel viability, ATPlite luminescence, 48 h; series mostly up to 57.5 µM
Method in brief: as §2

Tov-21-G = experiment: as above; settings: Gynecologic cancer cell panel viability, ATPlite luminescence, 48 h; series mostly up to 57.5 µM
Method in brief: as §2

Tov112D = experiment: as above; settings: Gynecologic cancer cell panel viability, ATPlite luminescence, 48 h; series mostly up to 57.5 µM
Method in brief: as §2

[1] = Drug repurposing screens with cells derived from glioblastoma tumor samples (AID 1345199); settings: GBM patient neurospheres viability, ATP luminescence, 48 h; also: % is scaled to controls: 0 for no effect and ±100 for the full control effect; nearly all actives have a fitted effect of over 40% in size
Method in brief: (§3)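 Four patient lines of CD133+ GBM neurospheres were screened at several concentrations; hits were retested in those lines plus three slower-growing GBM lines, using 48-hour treatment and ATP-based viability.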

astro = experiment: as above; settings: viability, ATP luminescence, 48 h; series mostly up to 45.9 µM
Method in brief: as §3

[2] = biological target: Nuclear receptor subfamily 1 group I member 2 (Rattus norvegicus) (UniProt Q9R1A7); experiment: qHTS assay for small molecule activators of the rat pregnane X receptor (rPXR) signaling pathway (AID 651751; call rule not given here; also: 0% is about no effect); settings: rPXR reporter cells, luciferase (One-Glo), 24 h
[3] = at 45.9 µM (top of the series), tumour line B
[4] = at 45.9 µM (top of the series), tumour line D
[5] = at 46 µM (top of the series), tumour line A
[6] = at 46.1 µM (top of the series), tumour line C

Nuclear receptor subfamily 1 group I member 2 (Rattus norvegicus), sequence (Q9R1A7 whole entry, looked up): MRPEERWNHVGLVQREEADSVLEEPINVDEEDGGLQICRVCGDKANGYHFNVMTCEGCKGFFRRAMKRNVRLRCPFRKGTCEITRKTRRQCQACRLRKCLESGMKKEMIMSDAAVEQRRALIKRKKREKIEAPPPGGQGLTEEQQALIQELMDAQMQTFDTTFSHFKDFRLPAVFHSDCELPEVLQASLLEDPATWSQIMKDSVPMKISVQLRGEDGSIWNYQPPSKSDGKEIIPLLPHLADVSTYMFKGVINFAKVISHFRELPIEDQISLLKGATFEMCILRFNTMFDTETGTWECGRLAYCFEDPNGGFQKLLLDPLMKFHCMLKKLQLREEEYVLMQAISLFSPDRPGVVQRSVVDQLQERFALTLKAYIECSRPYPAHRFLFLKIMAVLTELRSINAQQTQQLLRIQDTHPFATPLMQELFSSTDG

CSc1ccc(/C=C2/C(C)=C(CC(=O)O)c3cc(F)ccc32)cc1
inactive: Potency (UISO) | Potency (WaGa) | Potency (C33A) | Potency (CASKI) | Potency (Es-2) | Potency (HeLa) | Potency (Hek293T) | Potency (JEG-3) | Potency (OV90) | Potency (PA-1) | Potency (SKOV3) | Potency (Tov-21-G) | Potency (Tov112D) | activity, negative = cell killing [1, 3] -6.37% | activity, negative = cell killing [1, 4] -11.2% | activity, negative = cell killing [1, 5] -24% | activity, negative = cell killing [1, 6] -7.45%

Nc1ncnc2nc[nH]c12
inactive: Potency (UISO) | Potency (WaGa) | Potency (C33A) | Potency (CASKI) | Potency (Es-2) | Potency (HeLa) | Potency (Hek293T) | Potency (JEG-3) | Potency (OV90) | Potency (PA-1) | Potency (Tov-21-G) | Potency (Tov112D) | activity, negative = cell killing [1, 3] 11.8% | activity, negative = cell killing [1, 4] 4.13% | activity, negative = cell killing [1, 5] -8.57% | activity, negative = cell killing [1, 6] 8.85% | Potency (astro)

CCCC(=O)OCOC(=O)C1=C(C)NC(C)=C(C(=O)OC)C1c1cccc(Cl)c1Cl (stereo not given)
inactive: Potency (UISO) | Potency (WaGa) | Potency (C33A) | Potency (CASKI) | Potency (Es-2) | Potency (HeLa) | Potency (Hek293T) | Potency (JEG-3) | Potency (OV90) | Potency (PA-1) | Potency (Tov-21-G) | Potency (Tov112D)

Cc1sccc1Br
inactive: Potency (UISO) | Potency (WaGa) | Potency (C33A) | Potency (CASKI) | Potency (Es-2) | Potency (HeLa) | Potency (Hek293T) | Potency (JEG-3) | Potency (OV90) | Potency (PA-1) | Potency (SKOV3) | Potency (Tov-21-G) | Potency (Tov112D)

Cc1cc(C(C)(C)C)c(O)c(C(C)(C)C)c1
inactive: Potency (UISO) | Potency (WaGa) | Potency (C33A) | Potency (CASKI) | Potency (Es-2) | Potency (HeLa) | Potency (Hek293T) | Potency (JEG-3) | Potency (OV90) | Potency (PA-1) | Potency (SKOV3) | Potency (Tov-21-G) | Potency (Tov112D) | activity, negative = cell killing [1, 6] -15.8% | Potency (astro) | max response [2] -5.78% and 3.32%

COc1cc(C(=O)OC(COCCC(C)C)CN2CCOCC2)cc(OC)c1OC (stereo not given)
inactive: Potency (UISO) | Potency (WaGa) | Potency (C33A) | Potency (CASKI) | Potency (Es-2) | Potency (HeLa) | Potency (Hek293T) | Potency (JEG-3) | Potency (OV90) | Potency (PA-1) | Potency (SKOV3) | Potency (Tov-21-G) | Potency (Tov112D) | activity, negative = cell killing [1, 3] -6.94% | activity, negative = cell killing [1, 4] -4.84% | activity, negative = cell killing [1, 6] -4.89% | Potency (astro)

COCCOCC(OC)OC
inactive: Potency (UISO) | Potency (WaGa) | Potency (C33A) | Potency (CASKI) | Potency (Es-2) | Potency (HeLa) | Potency (Hek293T) | Potency (JEG-3) | Potency (OV90) | Potency (PA-1) | Potency (SKOV3) | Potency (Tov-21-G) | Potency (Tov112D)
